PLAP act = activators of human placental alkaline phosphatase. P05187. purified PLAP enzyme, luminescent substrate read-out; active compounds read high. activation fold at 20 µM. 1.2% of 96,000 active; in the data active = activation fold above about 2
M1 antag = M1 muscarinic receptor (rat) antagonism; P08482; CHO-M1 cells, Fluo-4 calcium, ACh EC80 antagonist mode; active compounds read low; B-score at 10 µM; 3.4% of 64,000 active; AID 628;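 active = calcium fluorescence response, raw or row-and-column corrected B-score, differing from the plate sample mean either way at a set confidence level, mostly lower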
HER2 expr 66K = lowers expression of human Her2 kinase; P04626; HER2 level % of control, % at 10 µM; SKBR-3 HER2 protein level, AlphaScreen, 18-24 h; active compounds read low; 0.69% of 65,000 active;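 active = HER2 level under 5% of the carrier-only control; inconclusive = no clear call, values can overlap the other calls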;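 also: 100% = DMSO carrier and 0% = 500 nM PU-H71 HSP90 inhibitor; lower value means stronger loss of Her2 protein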
Cav32 inh = inhibitors of human Cav3.2 T-type calcium channel; O95180; Cav3.2-expressing cells, Fluo-4 calcium fluorescence FDSS; active compounds read low; B-score at 10 µM; 4% of 100,000 active; AID 449739;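 active = single-dose well whose peak fluorescence ratio is a statistical outlier from its plate by either plate-standardised score or position-corrected B-score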
M1 agonist = agonists of M1 muscarinic receptor | B-score at 10 µM | AID 626 | 3% of 64,000 active | CHO-M1 cells, Fluo-4 calcium fluorescence, agonist mode; active compounds read high;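 active = fluorescence rise, raw or as B-score row- and column-corrected plate score, outside the 99.7% band of its plate's samples, either direction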
M1 ag confirm = rat M1 muscarinic agonism, confirmation; shares compounds with M1 agonist; CHO-M1 cells, Fluo-4 calcium fluorescence, agonist mode; actives lie on both sides; fluorescence change (max-min) at 10 µM; 19% of 1,700 active; AID 1488;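 active = fluorescence change differs from the solvent-only DMSO control mean at a set confidence level in both duplicate runs; inconclusive = differs from solvent-only control mean in just one of two runs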;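 also: an EC20 dose of acetylcholine follows compound addition during the same imaging run; raw fluorescence intensity difference in instrument units with no normalization to controls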
M4 agonist ctr = counter-screen for M1 agonists: activity at rat M4 receptor; shares compounds with M1 agonist; 9% of 1,700 active; AID 1741; fluorescence change (max-min) at 10 µM; CHO M4/Gqi5 cells, Fluo-4 calcium fluorescence, agonist mode; actives lie on both sides;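 active = fluorescence change differing from the plate's solvent-only control wells at 99.7% confidence in both duplicates, whether higher or lower; inconclusive = differs from solvent controls in only one of two duplicates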
* = called active by the depositor; ? = inconclusive; · = not tested or not shown. The list is not random: actives were taken first. Their share in the collection is about 7.9%.

SMILES	PLAP act	M1 antag	HER2 expr 66K	Cav32 inh	M1 agonist	M1 ag confirm	M4 agonist ctr
CCOc1nc(NCCc2ccc(OC)c(OC)c2)nc(NC(C)(C)CO)n1	1.2	-1.3	90	·	2.1*	?	-66
O=C(Nc1nc2n(n1)C(c1ccccc1)C=C(c1ccccc1)N2)c1ccco1 (centres undefined)	2.9*	-0.31	-23*	-2.5	19*	44	26
COc1ccccc1CN(Cc1nc2ccccc2c(=O)[nH]1)S(=O)(=O)c1ccc(C)cc1	1.5	·	·	0.012	·	·	·
Cc1ccc(C2C(C#N)=C(N)Oc3nc(-c4ccccc4)[nH]c32)o1 (centres undefined)	1	-0.14	92	-0.0061	3.5*	-24*	-35
O=C(NCCc1ccccc1)C1CCN(S(=O)(=O)N2CCCC2)CC1	1.2	0.28	53	0.44	-0.17	·	·
O=C(C1CCN(S(=O)(=O)c2cccc3cccnc23)CC1)N1CCN(c2ccc(Cl)cc2)CC1	1.5	-2.2	85	-0.02	3.4*	-19	-8.4
COc1ccccc1-c1noc(-c2ccccc2C(=O)Nc2ccccc2)n1	1	0.22	88	-0.025	0.23	·	·
O=C1CCC([N+](=O)[O-])C(c2ccc(Cl)cc2Cl)N1 (centres undefined)	0.8	·	·	0.03	·	·	·
CCCCn1c(CN(Cc2ccccc2)Cc2ccccc2)nc2c1c(=O)n(C)c(=O)n2C	·	0.35	64	-1.6	-0.081	·	·
CCOC(=O)COc1ccc(S(=O)(=O)NCc2ccncc2)cc1	1	-2.4	120	-5.3*	7.6*	-6.9	?
CSc1ccc(-c2nc(CSCC(=O)N3CCOCC3)c(C)o2)cc1	1.6	0.32	91	1.3	-2.6	·	·
Cc1nn(C)c(C)c1NC(=O)CCSc1nc(-c2ccco2)cc(C(F)(F)F)n1	1.3	-3.7*	113	-0.12	34*	-8.3	-32
C=CCNC(=O)C(C#N)c1nc2ccccc2nc1N1CCN(Cc2ccccc2)CC1 (centres undefined)	1.5	1.1	106	0.16	-1.7	·	·
OCCSc1c(F)c(SCCO)c(SCCO)c(F)c1SCCO	1.2	0	102	0.85	-0.31	·	·
COc1cccc(NC=C2C(=O)OC3(CCCCC3)OC2=O)c1	0.8	-0.46	94	-0.37	2.7*	-11	-44
O=C(NC1CC1)c1c[nH]c2ccc(S(=O)(=O)Nc3cccc(C(F)(F)F)c3)cc2c1=O	1	0.46	94	-5.6*	-1.9*	-11	?
CCOc1ccc(C2C(C#N)=C(N)N3C(=C2C#N)Sc2ccccc23)cc1 (centres undefined)	1.1	-0.44	119	-1.3	9.9*	?	?
Cc1ccc(CCNC(=O)C2CC(c3cccc(F)c3)=NO2)cc1 (centres undefined)	·	·	·	-0.28	·	·	·
c1ccc(-c2nc(-n3ccnc3)nc(-n3ccnc3)n2)cc1	1.5	-2.4	62	0.79	7.9*	-0.7	2.3
COc1ccc(CCNC(=O)CSc2cn(Cc3ccccc3)c3ccccc23)cc1OC	·	·	·	0.014	·	·	·
COc1ccc(-n2nnc3c(=O)n(CC(=O)N4CCCc5ccccc54)cnc32)cc1	1.1	-0.12	101	-0.4	1.2	·	·
CCOC(=O)C1CCCN(c2cc(C)nc3cc(-c4ccc(F)cc4)nn23)C1 (centres undefined)	1.6	-3.8*	99	-2.2	30*	386*	-23
COc1ccccc1N=c1oc2cc(O)ccc2cc1C(N)=O	0.9	-1.7	48	0.88	7.6*	39	12
Cc1ccc(NC(=O)CCSc2nnnn2-c2ccc3c(c2)OCO3)cc1C	1.2	-0.17	73	-5.1*	-2.7*	-5.8	-19
CSc1nc(-c2ccco2)nn1S(C)(=O)=O	0.7	0.22	87	-0.0045	0.12	·	·
SMILES	PLAP act	M1 antag	HER2 expr 66K	Cav32 inh	M1 agonist	M1 ag confirm	M4 agonist ctr
CCOC(=O)C[C@H]1c2ccc(C(F)(F)F)cc2S(=O)(=O)N1c1cccc(OC)c1	·	·	·	-1.2	·	·	·
O=C(O)c1ccc(-n2nnnc2Oc2cccc3cccnc23)cc1	0.9	·	·	0.4	·	·	·
Cc1c(NC(=O)C2C3C=CC(C3)C2C(=O)O)c(=O)n(-c2ccccc2)n1C (centres undefined)	1.2	·	·	0.72	·	·	·
COc1cccc(CNC(=O)CSCc2cnn(-c3ccccc3)c2-n2cccc2)c1	4.2	·	·	-5.3*	·	·	·
COc1ccc(CC(C(=O)Nc2cc(C)ccc2C)/C(N)=N/O)cc1 (centres undefined)	1.2	-0.4	61	·	2.4*	?	-49
COc1cc(C#CC#CCN2CCCCC2)ccc1O	1.4	-0.26	75	-0.84	0.22	·	·
COc1ccc(-c2nc(-c3ccc(NC(=O)c4ccncc4)cc3)no2)cc1OC	1.4	-0.013	85	0.28	3.8*	-21	-8.7
Cc1ccc(NS(=O)(=O)c2ccc(C(=O)N3CCN(c4ccccn4)CC3)cc2)cc1	1.5	·	·	-3.7	·	·	·
O=C(COC(=O)c1cc2ccccc2o1)c1ccccc1	0.9	0.0061	100	-0.6	0.72	·	·
O=C(C1CCN(S(=O)(=O)c2cccc3nsnc23)CC1)N1CC=C(c2ccccc2)CC1	1.5	-1.3	75	·	7.5*	-9.8	-32
CCOC(=O)C1CCCN(c2c(NCCN(C)Cc3ccccc3)c(=O)c2=O)C1 (centres undefined)	1	-0.54	82	0.6	-0.59	·	·
COc1ccc(-n2c(C)cc(C(=O)COC(=O)Cn3cnc4ccccc43)c2C)cc1	1	-3.4*	78	-2.2	5.5*	?	-37
CC1CCCN(CC(O)CN)C1 (centres undefined)	·	·	·	0.23	·	·	·
O=C(CN1CCN(c2ccccc2)CC1)Nc1ccc(-n2cnnn2)cc1	1	-0.44	123	-0.11	51*	1.1	-36
O=C(c1cc2ccccn2n1)N1CCCC1	0.9	0.67	83	·	-0.51	·	·
CCOC(=O)Cc1cnc(NC(=O)c2ccccc2)s1	1	-0.45	91	1.3	3.2*	-17	?
CCCC(=O)c1ccc(N2CCN(C(=O)c3ccccc3Br)CC2)c(F)c1	1	-3.2*	77	0.39	3.1*	?	-46
C=CCOc1nc(N2CCCC2)nc(N2CCCC2)n1	1	0.19	102	-0.15	0.053	·	·
CC(C)N(C(=O)CN(C#N)c1nc(N(C)C)nc(N(C)C)n1)c1ccccc1	1.7	-0.7	83	1.1	-3.2*	-11	-14
CC1Cc2ccccc2N1C(=O)c1ccc2snnc2c1 (centres undefined)	0.8	0.31	96	0.81	7.5*	-18	?

Screening data deposited in PubChem BioAssay by several laboratories.
